Some test systems named below: HCT-15 colon; HT29 colon; SNB-75 CNS; SNB-19 CNS; U251 CNS; PC-3 prostate; SK-MEL-5 melanoma; UACC-62 melanoma; SK-MEL-28 melanoma.
Experiment in all cases: NCI-60 one-dose screen, 48 h (100 = growth as untreated, 0 = no growth, -100 = all killed)
What all share (conditions): 10 µM unless noted

In PubChem BioAssay (NCI) one finds growth data, which are given here for 14 molecules.

Compounds without any hit were thinned out: in the full panel of roughly 83,000, 20% have a hit.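 Method: cells in 96-well plates; compound added at one concentration; 48 h incubation; percent growth measured; values under 10 scored active.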 A number with no mark means an inactive call. The source made the active and inactive calls.

Regarding `CN1CCN(c2ccc3nc(-c4[nH]ncc4Nc4ncnc5c4OCCCN5)[nH]c3c2)CC1`, the growth with HCT-15 colon is -64.7% (active); in the assay on HT29 colon it was -24.6% (active); in the assay with SNB-75 CNS, -93.1% (active); with SNB-19 CNS, -46% (active); in the assay on U251 CNS, -55.7% (active); in the assay with PC-3 prostate, -58.5% (active). The growth with SK-MEL-5 melanoma is -93.4% (active); in the assay on UACC-62 melanoma, -74.9% (active); in the assay on SK-MEL-28 melanoma, -73.1% (active).

`Cc1cc(C)n(Cc2cc(C(C)(C)C)cc(C(C)(C)C)c2)c(=O)c1C#N`: the growth is 86.8% in the assay on HCT-15 colon; 99.4% with HT29 colon; 96.1% in the assay with SNB-75 CNS; 95.8% in the assay on SNB-19 CNS; 97.9% in the assay with U251 CNS; 79% in the assay on PC-3 prostate. The results for the growth in the assay on SK-MEL-5 melanoma, with UACC-62 melanoma and with SK-MEL-28 melanoma were 90.7%, 72.8% and 102%, respectively.

For `CCc1nnc(NC(=O)c2ccoc2COc2ccccc2)s1`, the growth in the assay with HCT-15 colon is 24.3%; in the assay on HT29 colon, 28.6%; with SNB-75 CNS, 8.1% (active); in the assay with SNB-19 CNS, 42.4%; in the assay with U251 CNS it was 49.7%; with PC-3 prostate, 67%. Besides, the growth in the assay on SK-MEL-5 melanoma is 44.5%; in the assay on UACC-62 melanoma it was 34.8%; in the assay with SK-MEL-28 melanoma it was 51.2%.

As for `CCCCCC1CCCCN1C(=O)OCC` (stereo unspecified), the growth in the assay with HCT-15 colon was 96%; with HT29 colon it was 101%; in the assay on SNB-75 CNS, 88.4%; in the assay on SNB-19 CNS it was 105%; in the assay with U251 CNS, 96.7%; in the assay on PC-3 prostate, 91.9%. For the same molecule, the growth was 116% in the assay on SK-MEL-5 melanoma, 105% in the assay on UACC-62 melanoma and 106% in the assay on SK-MEL-28 melanoma.

For the molecule `COc1cc2nc(Cl)nc(Nc3cccc(C(=O)/C=C/c4ccccc4)c3)c2cc1OC`, the growth in the assay on HCT-15 colon is -34.1% (active); in the assay on HT29 colon, 4.17% (active); with SNB-75 CNS, 62.1%; in the assay with SNB-19 CNS, 32.9%; in the assay on U251 CNS it was 21.4%; in the assay on PC-3 prostate, 49.2%. For the same molecule, the growth is 68.8% in the assay on SK-MEL-5 melanoma, 57.8% in the assay on UACC-62 melanoma and 56.4% in the assay with SK-MEL-28 melanoma.

As to `O=c1[nH]c(=S)[nH]c2nc[nH]c12`, the growth with HCT-15 colon is 99.5%; with HT29 colon it was 103%; in the assay with SNB-75 CNS it was 84.6%; in the assay on SNB-19 CNS it was 107%; in the assay with U251 CNS, 105%; in the assay with PC-3 prostate, 96.9%. Further, the values for the growth with SK-MEL-5 melanoma, in the assay with UACC-62 melanoma and with SK-MEL-28 melanoma were 110%, 97.6% and 110%, respectively.

For the molecule `COc1ccc2[nH]cc(-c3nc(-c4c[nH]c5ncccc45)cs3)c2c1`, the growth in the assay with HCT-15 colon is -34.8% (active); in the assay with HT29 colon, 12.1%; in the assay on SNB-75 CNS, 19.5%; with SNB-19 CNS it was 77.4%; in the assay on U251 CNS, 34.8%; in the assay with PC-3 prostate, 44.2%. Further, the results for the growth in the assay with SK-MEL-5 melanoma, in the assay on UACC-62 melanoma and in the assay with SK-MEL-28 melanoma were 48.2%, 50.4% and 69.9%, respectively.

As for `Cc1csc(Nc2nc(-c3cccc(Br)c3)nc(C(Cl)(Cl)Cl)n2)n1`, the growth in the assay on HCT-15 colon is 59.3%; in the assay on HT29 colon, 18.9%; in the assay on SNB-75 CNS it was 52.5%; with SNB-19 CNS, 39.8%; in the assay with U251 CNS it was 35.8%; with PC-3 prostate, 48.9%. The growth is 91.1% in the assay with SK-MEL-5 melanoma, 60.5% in the assay with UACC-62 melanoma and 47% in the assay on SK-MEL-28 melanoma.

As for `Cn1cc(-c2csc(-c3c[nH]c4ccccc34)n2)c2cccnc21`, the growth was 25.6% in the assay on HCT-15 colon; 10.2% in the assay on HT29 colon; -5.48% (active) with SNB-75 CNS; 47.2% in the assay with SNB-19 CNS; 27.2% in the assay with U251 CNS; 22.1% with PC-3 prostate. Also, the figures for the growth with SK-MEL-5 melanoma, in the assay on UACC-62 melanoma and in the assay with SK-MEL-28 melanoma were 11.1%, 44.7% and 53.9%, respectively.

`COc1c(N)c2c(c([N+](=O)[O-])c1OC)C(=O)OC2`: the growth with HCT-15 colon is 105%; in the assay on HT29 colon, 102%; in the assay on SNB-75 CNS, 98.7%; with SNB-19 CNS, 102%; in the assay on U251 CNS, 110%; with PC-3 prostate, 96.7%. The growth in the assay on SK-MEL-5 melanoma was 113%; in the assay with UACC-62 melanoma, 102%; with SK-MEL-28 melanoma, 108%.

For the molecule `O=C1c2cccc3cccc(c23)C(=O)N1CC#Cc1ccc2c3c(cccc13)C(=O)N(CCO)C2=O`, the growth with HCT-15 colon is 82.1%; with HT29 colon, 96.5%; in the assay on SNB-75 CNS, 69.9%; in the assay on SNB-19 CNS, 96.3%; in the assay with U251 CNS, 93.1%; in the assay on PC-3 prostate, 84.8%. In addition, the values for the growth with SK-MEL-5 melanoma, in the assay on UACC-62 melanoma and in the assay on SK-MEL-28 melanoma were 90.8%, 93.1% and 112%, respectively.

For the molecule `O=[N+]([O-])c1ccc(/C=N\Nc2ccccc2)cc1`, the growth is 65.5% in the assay with HCT-15 colon; 96.8% in the assay with HT29 colon; 81.8% in the assay with SNB-75 CNS; 104% in the assay with SNB-19 CNS; 72% with U251 CNS; 69% with PC-3 prostate. The growth in the assay on SK-MEL-5 melanoma was 98.1%; in the assay on UACC-62 melanoma, 3.85% (active); with SK-MEL-28 melanoma it was 97.5%.

With `C=C(C)[C@@H]1CC[C@]2(C(=O)OC)CC[C@]3(C)[C@H](CC[C@@H]4[C@@](C)(CC/C(N)=N/O)[C@H](C(=C)C)CC[C@]43C)[C@@H]12`, the growth with HCT-15 colon is 102%; with HT29 colon it was 99.1%; in the assay on SNB-75 CNS it was 95.4%; in the assay on SNB-19 CNS, 95.9%; with U251 CNS, 97.7%; with PC-3 prostate, 86.1%. For the same molecule, the growth is 94.2% in the assay on SK-MEL-5 melanoma, 99.6% in the assay on UACC-62 melanoma and 101% in the assay with SK-MEL-28 melanoma.

As to `CC(=O)n1c(/C(C#N)=C/c2ccc(N(C)C)cc2)cc2ccccc21`, the growth is 23.9% with HCT-15 colon; 9.7% (active) in the assay on HT29 colon; -6.19% (active) in the assay on SNB-75 CNS; 35.8% in the assay with SNB-19 CNS; 36.4% in the assay with U251 CNS; 39.4% in the assay on PC-3 prostate. Besides, the growth is 29.7% with SK-MEL-5 melanoma, 26.8% in the assay with UACC-62 melanoma and 60.8% in the assay with SK-MEL-28 melanoma.
